Source: PubChem BioAssay (National Center for Advancing Translational Sciences (NCATS))
Rows were chosen to be rich in hits. Some 5.7% of all compounds tested hit in one or more screens of this group.
PI5P4Ka inh – inhibitors of human PI5P4K alpha; P48426; max response, %; actives 1.2% (n = 330,000); AID 652105; PI5P4Kalpha enzyme, ADP-Glo luminescence, 60 min; active compounds read low; active means max response of -50% or lower; inconclusive means between -30% and -50%; inactive means -30% or higher; further: value at the top dose of about 77 µM; on the % scale 0 is the no-effect control and ±100 the full control effect
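Reactions run in 0.038 M HEPES pH 7.4, 0.28 mM EGTA, 0.1% CHAPS and 5% DMSO, with PI5P4Kalpha, substrate, compound and 5 microM ATP final, one hour at room temperature. Readout is ADP-Glo luminescence.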
L3MBTL1 block – L3MBTL1 (human) inhibition. Potency, µM (series often up to 57.1 µM), without a hit: at the top dose activity, negative = inhibition, hits mostly inhibitors. actives 0.66% (n = 230,000). AlphaScreen L3MBTL1–H3K9me1 peptide binding; further: potency means the concentration at half of the fitted maximal effect; on the % scale 0 is the no-effect control and ±100 the full control effect; nearly all actives have a fitted effect of over 60% in size
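Displacement of a biotinylated histone H3(1-15) peptide monomethylated at Lys9 (75 nM) from L3MBTL1 (50 nM) was measured by AlphaScreen after a 30 min room-temperature compound incubation; cefsulodin titration served as intraplate control.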
BAZ2B inh – BAZ2B (human) inhibition; AlphaScreen BAZ2B-H3K14Ac peptide displacement; Potency, µM (doses to about 114 µM), inactives show at the highest dose activity change, negative = inhibition, actives largely listed as inhibitors; actives 4.4% (n = 360,000); further: potency means the concentration at half of the fitted maximal effect; on the % scale 0 is the no-effect control and ±100 the full control effect; nearly all actives have a fitted effect of over 60% in size
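AlphaScreen displacement of biotin-H3(5-23)K14Ac peptide (50 nM final) from BAZ2B (50 nM final) in PBS pH 7.4, 0.01% Tween-20; complex preformed 30 min RT, then compounds (top 110 uM) 30 min RT, beads 20 min dark.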
KDM4E inh – JMJD2E (human) inhibition; B2RXH2; JMJD2E catalytic domain, FDH-coupled NADH fluorescence (FDH is formaldehyde dehydrogenase); Potency, µM (top dose mostly 57.1 µM), for inactives: top-dose activity change, negative = inhibition, usual class: inhibitors; actives 1.6% (n = 230,000); AID 2147; active means well fitted inhibition curve with a large enough effect, not every such curve was filed as active; inconclusive means small, poorly fitted or top-dose-only effect, or another doubt; inactive means no such curve, though single readings can be large or run the other way;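 further: potency means the concentration at half of the fitted maximal effect; 0% = wells with enzyme and -100% = buffer wells without enzyme; nearly all actives have a fitted effect of over 50% in size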
Target sequence (B2RXH2 1-337 limits assumed): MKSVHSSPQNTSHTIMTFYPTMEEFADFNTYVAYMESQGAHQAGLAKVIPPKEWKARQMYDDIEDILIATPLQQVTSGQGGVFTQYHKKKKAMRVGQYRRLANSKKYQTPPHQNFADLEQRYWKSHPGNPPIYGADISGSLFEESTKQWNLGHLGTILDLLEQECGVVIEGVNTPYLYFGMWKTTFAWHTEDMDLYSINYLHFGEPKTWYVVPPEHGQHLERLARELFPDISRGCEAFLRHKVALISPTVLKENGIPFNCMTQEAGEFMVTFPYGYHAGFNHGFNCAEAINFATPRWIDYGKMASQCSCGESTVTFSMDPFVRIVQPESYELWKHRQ
JMJD2A Tudor inh – blocks the human JMJD2A Tudor domain; actives 4.4% (n = 390,000); AlphaScreen JMJD2A-Tudor / H3K4me3 peptide binding; O75164; Potency, µM (highest dose often 114 µM), inactives show at the top dose activity change, negative = inhibition, hits mostly inhibitors; further: potency means the concentration at half of the fitted maximal effect; on the % scale 0 is the no-effect control and ±100 the full control effect; nearly all actives have a fitted effect of over 50% in size
HP1b chromo inh – blocks HP1-beta chromodomain binding to methylated histone tails; AlphaScreen HP1-beta / biotin-H3K9me3 peptide binding; Potency, µM (series often up to 114 µM), for inactives: at the top dose activity change, negative = inhibition, actives largely listed as inhibitors; actives 0.56% (n = 390,000); further: potency means the concentration at half of the fitted maximal effect; nearly all actives have a fitted effect of over 70% in size
Target sequence (P83916 whole entry, looked up): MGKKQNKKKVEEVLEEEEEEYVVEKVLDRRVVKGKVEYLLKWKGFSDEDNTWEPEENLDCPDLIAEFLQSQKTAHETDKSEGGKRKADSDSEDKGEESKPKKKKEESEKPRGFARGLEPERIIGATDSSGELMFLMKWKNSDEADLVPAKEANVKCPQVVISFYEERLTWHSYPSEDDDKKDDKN
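HP1-beta protein (50 nM final) preincubated 30 min at room temperature with biotinylated H3(1-18)K9me3 peptide (50 nM) in PBS pH 7.4, 0.01% Tween-20, then compound added for 30 min. AlphaScreen streptavidin donor/nickel chelate acceptor beads (10 ug/mL final), 30 min dark, luminescence read.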
An asterisk follows results filed as active; u = inconclusive; x = no result given; [ ] = remark or other dose. Unless noted, the call rests on the fitted dose curve; in most records, active means well fitted inhibition curve with a large enough effect; inconclusive means small, poorly fitted or top-dose-only effect; inactive means no such curve, though single readings can be large or run the other way.

SMILES	PI5P4Ka inh	L3MBTL1 block	BAZ2B inh	KDM4E inh	JMJD2A Tudor inh	HP1b chromo inh
CC(=O)N(Cc1ccc(F)cc1)C1=C(NCc2ccccc2)C(=O)c2ccccc2C1=O	-6	x	45µM*	u	56µM*	u
COc1cc(NC(=O)O[C@@H]2C(=O)c3cc(Br)ccc3O[C@H]2c2ccc3c(c2)OCO3)cc(OC)c1OC	x	x	x	-5%	x	x
CCN1CCCC1CNCC(O)COc1ccc(C(C)(C)C)cc1C (stereo unspecified)	-21	34%	u	9%	1.6µM*	7%
O=C(CSc1ccc(-c2ccco2)nn1)c1ccccc1	u	u	50µM*	u	u	-4%
Nc1cc(Cl)ccc1N1CCCCCC1	-2	-14%	-38%	u	-24%	-14%
CCOc1ccc(-n2c(=O)c3c(C)c(C)sc3n(CC(=O)N3CCC(C)CC3)c2=O)cc1	x	x	1%	x	1%	43%
O=[N+]([O-])c1ccc(O)c(C=Nc2ccc3nc(-c4ccccc4)[nH]c3c2)c1	u	2%	-6%	u	-25%	8%
O=C(Nc1ccc(C(=O)OCc2cc(=O)n3c4c(sc3n2)CCCC4)cc1)c1ccccc1	x	x	-2%	x	-6%	12%
COc1ccc(C2Nc3ccccc3C(=O)N2Cc2ccncc2)cc1COc1ccc(NC(C)=O)cc1 (stereo unspecified)	x	x	x	x	79µM*	x
Cc1cc(C)c2c(c1)C1C=CCC1C(C(=O)O)N2 (stereo unspecified)	x	x	x	x	20µM*	20µM*
CN/C=C1\C(=O)C(C)(C)Oc2ccc3ccc(=O)oc3c21	7	-12%	-10%	-7%	-30%	0%
CC(CCN1CCOCC1)c1ccccc1 (stereo unspecified)	-1	7%	u	x	22µM*	u
O=C(NNC(=O)c1cccnc1SCc1cccc([N+](=O)[O-])c1)c1ccccn1	0	3%	0%	10µM*	-31%	24%
O=C(/C=C/c1ccccc1)Nc1cccc(S(=O)(=O)Nc2ccccc2F)c1	-61*	-6%	45µM*	-16%	45µM*	u
CCN(Cc1ccccc1)S(=O)(=O)c1ccc(C(=O)N(CCCN(C)C)c2nc3ccc(F)cc3s2)cc1	3	x	28µM*	x	u	-2%
Cc1nn(-c2ccccc2)c2[nH]c(=O)c(CNc3ccc4c(c3)OCCO4)cc12	0	-19%	35µM*	5%	u	-36%
O=C1/C(=C\c2ccco2)SC(=S)N1Cc1ccccc1	-16	-26%	11µM*	-14%	50µM*	u
CN1CCc2c(c3ccccc3n2C)C1	-1	-6%	-26%	1%	-21%	20%
CCCCc1c(O)c2ccccc2n(CCCC)c1=O	-4	1%	-5%	u	3%	39%
CCN(CC)c1ccc(NC(=O)CSc2n[nH]c(-c3ccco3)n2)cc1	0	-31%	40µM*	x	u	-35%
COc1ccc(C2C(C#N)=C(N)OC(C(C)(C)C)=C2C#N)cc1OC (stereo unspecified)	-9	-3%	-2%	u	-4%	33%
CSc1nc(C(=O)N2CCCC(C(=O)c3ccc(Cl)cc3)C2)cs1 (stereo unspecified)	7	-4%	-14%	-17%	-16%	38%
O=C(Nc1c(C(=O)c2ccc(F)cc2)oc2ccccc12)c1cc(-c2ccccc2)on1	x	x	-2%	x	3%	49%
COc1ccc(-c2ccc3ncnc(NCc4cccs4)c3c2)cc1	x	x	x	x	-21%	x
O=C1C=CC(=O)N1c1ccc2c(c1)C(NC(=O)C(F)(F)F)c1ccccc1-2 (stereo unspecified)	u	x	x	x	7.9µM*	13µM*
CCCCOC(=O)c1cc(-c2ccc(/C=N/n3cnnc3)o2)ccc1Cl	x	x	x	x	56µM*	-4%
CCc1ccc(NC(=O)CN2C(=O)CSc3ccc(S(=O)(=O)N(C)C)cc32)cc1	x	x	-10%	x	-9%	9%
